# Laboratory results reported in the supplement of paper PMC6555819.
# Experiments:
# Assay in all cases: PBM binding z-score (relative to random genomic background probes); higher = stronger binding; sequences stand for … in GC…GCGATTGACAGCGTAGAATGAAGG
# [1] = test system: RARb homodimer (NR concentration 270 nM)
# Procedure, shortened: (§1)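 Regression normalization was applied to scanned fluorescence from custom Agilent 4×180K protein-binding microarrays. Before scanning, arrays were incubated 1 h with ligand-free nuclear receptor dimers, and binding was detected with antibodies against each partner (one per run). Binding z-scores use the random background probes as reference.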
# [2] = test system: RARg:RXRa (NR concentration 270 nM, RXRa partner concentration 90 nM)
# Procedure, shortened: as §1
# [3] = test system: RARg homodimer (NR concentration 270 nM)
# Procedure, shortened: as §1
# [4] = test system: RXRa DBDmut IVT, anti-RXR (DBD mutation: RXRa K156A/R161A, NR concentration 90 nM)
# Procedure, shortened: as §1
# [5] = test system: RXRa homodimer (NR concentration 180 nM)
# Procedure, shortened: as §1
# [6] = test system: THRa:RXRa (NR concentration 90 nM, RXRa partner concentration 90 nM)
# Procedure, shortened: as §1
# [7] = test system: THRa homodimer (NR concentration 90 nM)
# Procedure, shortened: as §1
# [8] = test system: VDR homodimer (NR concentration 270 nM)
# Procedure, shortened: as §1
Sequence,PBM binding z-score [1],PBM binding z-score [2],PBM binding z-score [3],PBM binding z-score [4],PBM binding z-score [5],PBM binding z-score [6],PBM binding z-score [7],PBM binding z-score [8]
CCTAGCAGGCCAATCTGGCTCACTCAAGGCTTGA,-0.747,-0.58,-0.5,-0.298,-0.743,-0.627,-0.709,-1.02
CGAACGAGGGCATGAGTTGATATCAAATGCCGAT,0.794,1.37,1.81,2.39,0.883,1.14,-0.157,2.28
GATACAGGGTCAAGGCCAAAGTACGCGTATTGAT,3.82,5.66,5.29,2.45,6.07,3.76,1.43,2.52
GCAGACAGGAGAAACGCAGGTAACTCAGGGTGGC,-0.808,-0.38,-0.484,-0.907,-0.112,0.301,-0.985,-0.432
TAGCCTAGGTCATTGGGCCAGTAAAGTACGCATC,2.78,3.91,4.25,1.61,3.1,2.69,0.775,1.48
CCAGGCAGGTGAGAAGGTAACTCAGCCTCGATTA,0.294,0.181,-0.0537,-0.754,0.145,0.198,-0.116,-0.279
CGAACCAGGTCATTGACAGGACAGTGAATAGTAA,2.5,4.94,4.22,3.22,3.57,3.31,1.84,1.8
CTCGAAAAGTCGGTTGAGGTGAGTATACGGATAA,0.0667,0.446,0.172,-0.0991,0.212,3.57,1.15,-0.144
TCTAGTTGGTCACGGAGGTCACGCACGACGGGTA,4.76,5.46,5.23,1.28,6.17,4.05,3.31,3.06
ATCGAGAGGTCGACGAGGTGAGTATACACCGTTT,1.94,3.1,2.85,1.07,3.46,3.58,0.777,1.52
CGTCCATGGTCAAAGGTCAGTGAAGAGATGACGG,4.5,5.6,5.53,0.569,5.87,2.73,-0.0105,0.771
ACTGTTAGTTGAGACGAGGGCAACCGATAGGTTG,1.26,0.764,1.13,0.337,0.451,2.63,0.349,0.808
TCTTGTAGATCAACCAGGTTAAGAAAGCCTGAGT,0.615,0.0614,-0.146,0.718,0.38,0.777,0.123,0.207
TCTTGTACATCAATAGAGGTTAAGAAAGTGCGCT,1.31,0.893,0.714,1.08,1.46,1.52,-0.338,-0.116
TGTCAAAGTTCAAACGTAACGTAAGTATCCACAC,3.89,5.71,6.15,4.86,5.15,2.12,-0.319,4.63
CTACCAAGGTGAAGAAGGTCGTTGATTACTATTC,1.74,1.35,1.07,0.727,1.34,2.13,0.885,1.34
CCTGCTAAGTCATGGTCAGCTAATCTACAGTATG,0.142,0.135,0.315,0.518,0.0599,-0.13,-0.892,-0.337
ATATGTAGGTTACATCCGGGCCATTCAGGCTATG,0.788,1.35,0.995,0.497,0.936,2.04,0.851,0.406
CCTTGGAGGACAACAGGAGGTCAGAGCTGCCAGA,3.58,3.49,3.03,0.451,2.08,2.88,1.13,1.24

Sequence,PBM binding z-score [1],PBM binding z-score [2],PBM binding z-score [3],PBM binding z-score [4],PBM binding z-score [5],PBM binding z-score [6],PBM binding z-score [7],PBM binding z-score [8]
TCAGACAGGTGAAGGTAACTCAGGTACGCAGTCG,1,0.581,0.551,1.37,0.995,1.48,0.516,0.357
CGAACTAGGTCACGGACAGTGAATCTCCGCACGC,3.36,5.11,5.73,1.82,3.99,3.53,2.1,0.814
CTCGAAAGGTCGGTTGACGTGAGTATACGGATAA,1.53,2.54,2.8,1.06,2.29,1.21,-0.605,0.501
TCTTGTAGATCAGCAGGCTAAGAAAGCTGGCCAA,-0.81,-0.564,-0.754,0.38,-0.261,-0.424,-1.21,-0.475
GGTCGGAGGACAAGGTCAGAGCTTTGTCCGTAGA,3.33,3.31,4.24,0.467,2.46,3.12,1.85,0.993
ACTAGCAGGCCTAGGGTCACTCAAGATTAGTCCG,2.83,2.61,2.35,0.221,3.15,3.27,2.26,1.07
CCTACTGGGCCAATCAGAGGTCATTGATCATATG,4.14,4.56,3.26,0.861,3.82,3.13,1.38,3.81
ACTATTAGTTGAGACCAGGGCAACCGATAGGTTG,0.667,0.276,0.568,-0.232,0.3,1.79,0.11,0.0358
ACTAGTTGGTCAGCTGAGGGCACACACAATTCGG,2.11,0.999,1.42,0.326,0.707,3.55,1.29,0.929
TCTGCTAGGTCAGTTGGTCTGCTAACGAGCTGCC,2.11,1.92,3.27,0.135,0.318,1.08,-0.124,-0.575
ATCTCTAGGTAAAAGTTGAGTGAATCCCGAGGAT,0.0614,0.517,0.653,0.044,0.435,0.387,0.0583,-0.06
TTACGAAGGTGAGCTGAGGTCGTTGATCCAACTC,1.6,1.37,1.23,0.439,1.27,4.56,1.78,2.57
GCTTACGGGTCAAAGGTTTTAGCATGAATAGAAT,2.53,4.83,4.15,2.2,6.49,2.76,-0.137,1.41
ATCTCTAGGTAAAAGATCAGTGAATCCCGAGGAT,-0.353,0.381,0.48,-0.342,0.281,0.298,0.125,-0.0729
TCTATGAGTTGAAGGGCAACCGACGAGTCCGTTT,1.12,0.637,0.461,1.55,0.971,0.511,-0.405,1.57
TCTATTAGTTGATTAGGGCAATCGAAACAGCGGA,0.402,0.658,0.528,0.966,0.804,0.453,0.15,0.435
TCTTGTAGATCAAGCAGGTTAAGAATGCCTGAGT,0.163,-0.103,-0.0252,0.563,0.24,0.276,-0.376,0.0352
TGAATGAGGCTAAAGATCAGGGAACGTGGCGTCG,-0.821,-0.0145,0.0972,-0.642,0.184,0.0902,-1.04,-0.642
CGTCCAAGGTCAGCAGGTCTGTGAAAGCGACGTG,3.23,5.26,6.07,2.62,3.69,3.45,1.82,1.65

Sequence,PBM binding z-score [1],PBM binding z-score [2],PBM binding z-score [3],PBM binding z-score [4],PBM binding z-score [5],PBM binding z-score [6],PBM binding z-score [7],PBM binding z-score [8]
TCTTGTAGATCAGCAGCTTAAGAAAGCTGGCCAA,-0.684,-0.435,-0.915,0.258,-0.355,-0.626,-0.605,-0.685
AGAACGAGGGCAATGAGCTGATAGCACGGGTGGC,0.707,1.15,1.22,1.19,0.871,0.598,-0.379,0.597
CCGACTGGGGCAAGGTTACCATTACGCACAGCCA,1.42,0.911,1.17,-0.427,1.03,1.09,0.435,0.338
GGAACGAGGGGATTCGAGTTGATAGCATGGCGAT,-0.999,-0.337,-0.0526,-0.0556,-0.258,0.618,-0.631,0.0927
CGAACTAGATCATCCAGGACAGTGAATACATTGA,0.254,0.0804,0.347,0.701,-0.151,1.13,1.14,0.494
CGTCCAAGGTCAAAGGTCAGTGAAGAGATGACGG,5.42,8.7,7.94,3.87,10,4.99,2.62,4.06
ATAAGTAGGTTAGCTGGGGTCATTCAGACTAGGC,3.84,4.16,2.94,1.95,5.34,5.32,3.54,4.63
TCAGACAGGTGAAGGTAAATCAGGTACGCAGTCG,0.943,0.61,0.667,1.77,1.06,1.58,0.468,0.53
TCTTGTAGATCAATCAGGTTAAGAAAGCCTGAGT,0.194,0.0482,-0.074,0.724,0.241,1.02,0.308,0.0655
TTGAGTAGGTTAGGGGCATTCAGAATGGCGTCGA,1.7,0.491,0.689,0.378,0.569,1.14,1.29,1.51
TTACCAAGGTGAGCGGAGGTCGTTGATCCAACTC,1.72,1.31,1.18,-0.227,1.44,3.73,0.656,0.886
GATATTAGTTGAAAGGGCAACCGAATGATTCTCG,2.28,1.73,1.61,1.04,1.58,0.705,0.0377,0.787
TCTCGGAGGACACGCAGGTCAGAGCTTTCCAGAG,2.81,2.47,3.04,0.783,1.05,2.63,1.06,1.2
CCTTACGGGTCACTCCTGGTTATAGCATCGGAGT,2.89,4.05,4,1.26,3.9,2.86,-0.0278,1.19
TCTAGCAGGCAAGAGGGTCACTCAAGAGGTACGG,2.42,2.15,1.93,-0.113,2.5,1.47,-0.453,0.595
GATGCTAGGTCAACTGATGGTCAGCTAAAGCTCG,3.45,5.12,5.33,1.06,2.84,2.98,0.992,-0.0193
AGAATGAGGTTATACGTAGATCAGGAAAGAAAGT,0.817,1.68,1.3,1.77,2.25,2.15,0.219,0.894
AGAGTGAGGTTATACGTAGATCAGGGAAGAAAGT,1.53,1.82,1.28,1.38,2.03,2.21,1.15,1.41
ACTCGGAGGACAAAGTTCAGAGCTACGCCAGTGA,2.84,3.2,2.63,2.1,1.63,1.71,-0.296,2.54
